# Most compounds without a hit are left out; they make up all but 0.74% or so of the library.
# PLK1 kinase inh – human PLK1 kinase inhibitors, primary screen, biochemical, TR-FRET. recombinant PLK1 kinase, TR-FRET peptide phosphorylation. hit rate 0.53% among 97,000. Serine/threonine-protein kinase PLK1 (Homo sapiens), P53350. inhibition, % at 10 µM;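 active = inhibition of 50% or more in the single-concentration screen; inactive = inhibition below 50%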;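 note: 0% = DMSO max control and 100% = H-89 dihydrochloride min control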
# PLK1 PBD inh – Plk1 polo box domain binding inhibitors, primary screen, biochemical, fluorescence polarization | inhibition, %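 (tested at about 20 µM)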 | hit rate 0.13% among 97,000 | Plk1 PBD phosphopeptide binding | Serine/threonine-protein kinase PLK1 (Homo sapiens), P53350 | AID 693, 2007; in the data active = inhibition above about 34%, passing the limit was not always enough
# PKA kinase inh – inhibitors of human PKA kinase activity, primary screen, biochemical, ATP-depletion luminescence, Kemptide substrate | PKA Kemptide phosphorylation, Kinase-Glo ATP luminescence | AID 524, 2006 | inhibition, % at 6 µM | hit rate 0.1% among 65,000 | cAMP-dependent protein kinase catalytic subunit alpha (Homo sapiens), P17612;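 active = inhibition above the screen-wide mean inhibition plus 3 SD, cut at about 21% in these data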
# ROCK2 blocker – inhibitors of human ROCK2 kinase, primary screen, biochemical, high-throughput, luminescence; inhibition, % at 6 µM; purified ROCK2, Kinase-Glo ATP depletion luminescence; hit rate 0.35% among 60,000; Rho-associated protein kinase 2 (Homo sapiens), O75116; AID 604, 2007;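 active = inhibition above the screen-wide mean inhibition plus 3 SD, cut at about 18% in these data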;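 note: plate controls were DMSO wells for no effect and Y-27632 control wells after no-enzyme background subtraction for full effect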
# Target sequence (O75116 whole entry, looked up): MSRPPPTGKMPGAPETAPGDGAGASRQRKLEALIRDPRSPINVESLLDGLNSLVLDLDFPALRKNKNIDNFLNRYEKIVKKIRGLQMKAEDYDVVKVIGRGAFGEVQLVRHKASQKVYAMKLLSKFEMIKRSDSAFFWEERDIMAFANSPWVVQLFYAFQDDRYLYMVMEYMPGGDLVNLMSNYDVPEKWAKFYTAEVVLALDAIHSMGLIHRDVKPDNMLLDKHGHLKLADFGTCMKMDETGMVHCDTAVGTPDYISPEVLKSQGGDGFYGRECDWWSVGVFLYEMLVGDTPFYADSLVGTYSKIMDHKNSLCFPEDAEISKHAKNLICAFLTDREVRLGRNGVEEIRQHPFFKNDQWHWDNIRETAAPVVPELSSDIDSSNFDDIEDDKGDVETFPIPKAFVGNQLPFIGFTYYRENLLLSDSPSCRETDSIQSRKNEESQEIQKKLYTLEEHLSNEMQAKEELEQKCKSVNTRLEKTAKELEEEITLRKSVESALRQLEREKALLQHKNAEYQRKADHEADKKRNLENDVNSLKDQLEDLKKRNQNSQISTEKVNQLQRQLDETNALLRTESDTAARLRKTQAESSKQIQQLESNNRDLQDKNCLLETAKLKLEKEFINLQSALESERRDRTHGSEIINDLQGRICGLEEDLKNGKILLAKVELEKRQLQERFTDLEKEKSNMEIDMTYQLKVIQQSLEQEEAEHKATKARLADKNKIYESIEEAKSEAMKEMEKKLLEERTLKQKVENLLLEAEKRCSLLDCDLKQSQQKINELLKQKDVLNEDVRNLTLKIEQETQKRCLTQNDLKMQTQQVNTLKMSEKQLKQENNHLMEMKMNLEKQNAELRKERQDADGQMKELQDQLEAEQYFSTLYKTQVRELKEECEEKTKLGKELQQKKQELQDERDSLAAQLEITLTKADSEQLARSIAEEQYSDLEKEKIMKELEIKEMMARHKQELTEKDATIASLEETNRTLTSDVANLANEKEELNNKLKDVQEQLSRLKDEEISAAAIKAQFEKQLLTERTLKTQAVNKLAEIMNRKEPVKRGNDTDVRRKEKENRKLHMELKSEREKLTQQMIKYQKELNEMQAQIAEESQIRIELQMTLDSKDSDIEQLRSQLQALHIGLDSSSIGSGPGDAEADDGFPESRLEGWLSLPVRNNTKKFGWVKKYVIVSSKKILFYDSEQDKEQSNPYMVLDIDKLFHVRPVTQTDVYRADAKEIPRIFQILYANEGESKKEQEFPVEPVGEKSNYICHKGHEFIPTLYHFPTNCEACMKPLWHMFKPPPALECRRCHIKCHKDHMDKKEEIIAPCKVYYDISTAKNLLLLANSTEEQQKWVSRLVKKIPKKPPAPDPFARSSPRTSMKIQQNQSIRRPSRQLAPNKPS
# * hit, by the source's call; . = no result shown.
SMILES,PLK1 kinase inh,PLK1 PBD inh,PKA kinase inh,ROCK2 blocker
CC(=O)c1cccc(NC(=O)NCc2cccs2)c1,-8,-2,8,20*
CCn1c(=S)sc2c(=O)n(-c3ccccc3)c(SC)nc21,2,-4,6,.
COc1cccc(C2C=C(c3ccc(Br)s3)Nc3ncnn32)c1OC (stereo not drawn),.,.,-2,1
Cc1cccc(C)c1OCCn1nc(C(=O)O)c2ccccc2c1=O,-7,-24,.,.
Cc1oc(-c2ccc(Cl)cc2)nc1CN1CCCC(C(=O)N2CCN(C(=O)c3ccco3)CC2)C1 (stereo not drawn),62*,-5,-1,1
Cc1nn2c(c1-c1ccc(Cl)cc1)N=C(c1ccco1)CC2c1ccccc1 (stereo not drawn),-20,-11,.,.
c1nc(N2CCOCC2)c2[nH]cnc2n1,63*,1,15,26*
COc1ccc(NC(=O)CSc2nc(N)c(C#N)cc2C#N)cc1,62*,0,.,.
O=C(NC1CCCC1)c1ccc2nc[nH]c2c1,-1,-29,11,8
O=C(C1CC1)N1CCc2cc(S(=O)(=O)N3CCOCC3)ccc21,69*,16,0,-2
Cc1[nH]nc2c1C(c1ccc(F)cc1)C(C#N)=C(N)O2 (stereo not drawn),57*,8,2,3
CCOC(=O)c1cnc2c(C#N)c(C)nn2c1C,-4,23,8,2
O=C(CC1CCCC1)Nc1ccc2c(c1)CCC2,-19,-29,.,.
O=C(COc1ccc2ccccc2c1)Nc1ccc(Cc2ccncc2)cc1,63*,7,.,.
O=c1c(-c2nc3ccccc3s2)cccn1Cc1ccc(Cl)c(Cl)c1,-2,-35,.,.
Cc1cc(N)ccc1-n1c(C)ccc1C,.,.,2,-2
Cc1sc2nc(CN(Cc3cccs3)C(=O)NC3CCCCC3)[nH]c(=O)c2c1C,57*,30,12,4
O=C(Nc1ncc2c(n1)-c1ccccc1CC2)c1cccc(Cl)c1,8,-17,.,.
O=C(Cc1ccccc1)Nc1c2c(nn1-c1cccc(Cl)c1)CS(=O)(=O)C2,66*,5,2,.
O=C(c1ccccc1)N1CCN(c2ncnc3sc4c(c23)CCC4)CC1,-9,6,.,.
COc1cc(/C=N\n2nnnc2N)ccc1OCc1ccc(F)cc1,-13,2,4,18*
C/C=C/c1c(F)c(F)c(Oc2ccc(C(=O)O)cc2)c(F)c1F,-45,13,.,.
Cc1sc2nc(NCCO)[nH]c(=O)c2c1C,64*,-13,5,4
O=c1nc(-c2ccccc2)c2ccccc2[nH]1,60*,7,16,4
Cc1csc(=Nc2ccc(S(=O)(=O)N3CCOCC3)cc2)n1Cc1ccco1,-12,30,2,6
SMILES,PLK1 kinase inh,PLK1 PBD inh,PKA kinase inh,ROCK2 blocker
Cc1cc(OCC(F)(F)C(F)(F)C(F)(F)C(F)F)nc(N)n1,-13,24,.,.
CC(Sc1ccc(Cl)cc1)C(=O)Nc1ccc(S(=O)(=O)N2CCOCC2)cc1 (stereo not drawn),-8,10,.,.
Cc1ccccc1CNC(=O)c1ccccc1,-34,-11,.,.
CCN(CC)S(=O)(=O)c1ccc(Cc2ncc(C(F)(F)F)cc2Cl)s1,0,-42,.,.
C1=C(c2ccccc2)CCN(c2ncnc3nc[nH]c23)C1,.,.,18,24*
CCOC(=O)c1cnc2c(C#N)c(C)nn2c1-c1ccccc1,64*,10,7,4
c1cn(CCCNc2ncnc3nc[nH]c23)cn1,25,6,18,40*
CCSCCOC(=O)C1=C(C)NC(=O)NC1c1ccccc1 (stereo not drawn),61*,14,2,4
COc1ccc(OC)c(-n2c(SCC(N)=O)nnc2-c2c[nH]c3ccccc23)c1,70*,20,-7,0
CCn1c(SCc2nc3sc(C(=O)O)c(C)c3c(=O)[nH]2)nc2ccccc21,56*,-45,.,.
COc1ccccc1S(=O)Cc1ccc(C(=O)NCCc2ccc(Cl)cc2)o1 (stereo not drawn),60*,-21,-6,1
CC1(C)Cc2c(C#N)c(N3CCCC3)nc(-c3ccco3)c2CO1,51*,-21,-7,0
c1cc2c(cc1Nc1nc(-c3ccc4c(c3)OCO4)cs1)OCCO2,-10,1,12,24*
CCN(CC)S(=O)(=O)c1cccc(C(=O)NC(C(=O)Nc2nnc(C)s2)C(C)C)c1 (stereo not drawn),-5,-10,.,.
Cc1ccc(C)c(/C(O)=C2\C(=O)C(=O)N(CCCN(C)C)C2c2cccnc2)c1 (stereo not drawn),.,.,8,.
O=C(Nc1cccc(O)c1)c1cnn2cccnc12,57*,-6,.,.
Cn1c(CSCc2ccccc2)nnc1SCC(=O)Nc1nccs1,56*,-2,.,.
CC(=O)c1cccc(NC(=O)NCc2ccccn2)c1,-7,19,4,0
Cc1ccc(-c2[nH]nc3c2C(c2ccsc2)C(C#N)=C(N)O3)cc1 (stereo not drawn),2,-6,.,.
COc1ccc(C2/C(=C(/O)c3ccccc3)C(=O)C(=O)N2CCO)cc1 (stereo not drawn),-7,5,10,4
COc1cc(-c2nnc(SCc3cccnc3)n2C)cc(OC)c1O,-6,0,8,4
COc1ccc(-c2cc(C#N)nc(N3CCNCC3)n2)cc1,55*,2,.,.
O=C(COc1ccccc1F)Nc1nnc(-c2ccncc2)s1,54*,22,.,.
CC1CC(C)(C)N(C(=O)CSc2ccc(-c3ccc(F)cc3)nn2)c2ccccc21 (stereo not drawn),-6,-27,.,.
CC(CC(=O)NC1CCCC1)c1ccccc1 (stereo not drawn),2,-2,.,.
SMILES,PLK1 kinase inh,PLK1 PBD inh,PKA kinase inh,ROCK2 blocker
COc1ccc(OC)c(-n2c(SCC(=O)Nc3cc(C)on3)nnc2-c2c[nH]c3ccccc23)c1,68*,-5,6,-2
O=c1[nH]cnc2cc(Cl)ccc12,31,-15,14,18*
O=C(Nc1nnc(-c2ccc(Cl)s2)o1)C1CCCCC1,-4,18,9,6
O=C1Nc2ccccc2CCC1Sc1nnc(-c2ccc(Cl)cc2)s1 (stereo not drawn),-10,-13,.,.
CCn1c(SCc2cccnc2)nnc1-c1c[nH]c2ccccc12,67*,-12,-3,-1
CC1(C)Cc2cccc(OCC(=O)Nc3cccnc3Cl)c2O1,-4,-15,.,.
CCNC(=O)CSc1ncnc2sccc12,-5,-9,.,.
Cc1cc(N2CCN(c3cccc(C)c3C)CC2)nc(-c2ccccc2)n1,-10,22,.,.
FC(F)(F)c1nnc2c(Sc3ccccc3)nc3ccc(Cl)cc3n12,-3,-14,.,.
Cc1noc(C)c1Cn1nc(C(=O)O)c2ccccc2c1=O,51*,-16,4,2
CCN1CCN(CCNC(=O)CS(=O)(=O)Cc2nc(-c3ccc(C)cc3)oc2C)CC1,65*,-9,2,8
COC(=O)C1=C(NC(=O)c2cccc(C)c2)CCS1,.,.,9,5
Cc1ccc(-c2ccc(C3C(C#N)=C(N)Oc4n[nH]c(C)c43)o2)cc1 (stereo not drawn),43,-17,.,.
CC(=O)n1cc(-c2ccncc2)c2ccccc21,.,.,26*,61*

# Source: PubChem BioAssay (several laboratories)
